# Data as given in the supplement of paper PMC6555819.
# Legend:
# Assay in all cases: PBM binding z-score (relative to random genomic background probes); higher = stronger binding; sequences stand for … in GC…GCGATTGACAGCGTAGAATGAAGG
# [1] = system: FXR:RXRa (NR concentration 270 nM, RXRa partner concentration 90 nM)
# Summary of the method: (§1)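 Ligand-free nuclear receptor dimers were bound for 1 h to custom Agilent 4×180K protein-binding microarrays. Detection used antibodies against each partner (one per run). Binding z-scores rest on regression-normalized fluorescence, with random background probes as the reference.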
# [2] = system: LXRa:RXRa (NR concentration 270 nM, RXRa partner concentration 90 nM)
# Summary of the method: as §1
# [3] = system: LXRa homodimer (NR concentration 270 nM)
# Summary of the method: as §1
# [4] = system: LXRb:RXRa (NR concentration 270 nM, RXRa partner concentration 90 nM)
# Summary of the method: as §1
# [5] = system: LXRb homodimer (NR concentration 270 nM)
# Summary of the method: as §1
# [6] = system: PPARa:RXRa (NR concentration 270 nM, RXRa partner concentration 90 nM)
# Summary of the method: as §1
# [7] = system: PPARg:RXRa (NR concentration 180 nM, RXRa partner concentration 90 nM)
# Summary of the method: as §1
# [8] = system: PPARg:RXRa 270nM:90nM, anti-RXR (NR concentration 270 nM, RXRa partner concentration 90 nM)
# Summary of the method: as §1
# [9] = system: PPARg:RXRa 30nM:10nM, anti-RXR (NR concentration 30 nM, RXRa partner concentration 10 nM)
# Summary of the method: as §1
# [10] = system: PPARg:RXRa 90nM:30nM, anti-RXR (NR concentration 90 nM, RXRa partner concentration 30 nM)
# Summary of the method: as §1
# [11] = system: PPARg:RXRa DBDmut IVT, anti-RXR (DBD mutation: RXRa K156A/R161A, NR concentration 270 nM, RXRa partner concentration 90 nM)
# Summary of the method: as §1
# [12] = system: PPARg:RXRa IVT, anti-PPARg (NR concentration 270 nM, RXRa partner concentration 90 nM)
# Summary of the method: as §1
# [13] = system: PPARg DBDmut:RXRa IVT, anti-PPARg (DBD mutation: PPARg1 K132A/R137A, NR concentration 270 nM, RXRa partner concentration 90 nM)
# Summary of the method: as §1
# [14] = system: PPARg DBDmut IVT, anti-PPARg (DBD mutation: PPARg1 K132A/R137A, NR concentration 270 nM)
# Summary of the method: as §1
# [15] = system: PPARg homodimer (NR concentration 180 nM)
# Summary of the method: as §1
# [16] = system: PXR:RXRa (NR concentration 270 nM, RXRa partner concentration 90 nM)
# Summary of the method: as §1
# [17] = system: PXR homodimer (NR concentration 270 nM)
# Summary of the method: as §1
# [18] = system: RARa:RXR (NR concentration 270 nM, RXRa partner concentration 90 nM)
# Summary of the method: as §1
# [19] = system: RARa homodimer (NR concentration 270 nM)
# Summary of the method: as §1
# [20] = system: RARb:RXRa (NR concentration 270 nM, RXRa partner concentration 90 nM)
# Summary of the method: as §1
Sequence,PBM binding z-score [1],PBM binding z-score [2],PBM binding z-score [3],PBM binding z-score [4],PBM binding z-score [5],PBM binding z-score [6],PBM binding z-score [7],PBM binding z-score [8],PBM binding z-score [9],PBM binding z-score [10],PBM binding z-score [11],PBM binding z-score [12],PBM binding z-score [13],PBM binding z-score [14],PBM binding z-score [15],PBM binding z-score [16],PBM binding z-score [17],PBM binding z-score [18],PBM binding z-score [19],PBM binding z-score [20]
AATACAGGGTCATCGTAGGCCAGTGTACGCACAG,6.9,6.17,2.35,4.64,1.16,5.62,6.48,5.88,3.01,4.66,2.67,4.1,1.31,0.904,2.51,4.95,0.408,5.01,1,4.35
TCTAGTTGGTCACGGAGGTCACAGACGACGGGTA,3.38,3.46,1.88,3.32,0.321,4.34,3.91,4.32,3.41,3.8,2.62,4.51,0.854,1.64,3.09,4.61,0.763,4.83,1.36,3.96
ATATGTAGGTTAGCTAGGGTCATTCAGACTAGGC,4.45,5.22,1.89,3.59,0.624,4.36,4.65,4.41,2.3,3.61,6.58,6.18,2.95,1.89,3.4,5.64,2.1,4.85,1.52,2.71
CGTCAAAGATCAACTAAGGTAACGTAAAGCACGC,1.52,0.952,0.0696,0.635,-0.0274,1.19,0.897,0.957,0.274,0.711,-0.00407,0.5,0.6,0.489,0.91,1.32,0.224,1.52,0.595,0.548
CGAACTAGGTGAGAACAGGACAGTGAAGGATGAT,-0.071,-0.292,-0.107,-0.534,-0.796,1.57,2.76,2.11,0.836,1.12,6.37,5.97,0.979,0.431,0.246,0.0752,0.241,0.486,0.275,0.285
CATCCAAGGTCAGAGAGGTCAGTGAATGCCGAGT,6.31,5.84,4.54,4.58,1.57,5.23,4.13,4.43,1.5,2.83,2.91,3.85,0.635,-0.591,4.41,6.17,12,5.72,3.06,5.38
GGAACGAGGGCCTTCGAGTTGATAGCATGGCGAT,-0.344,-0.805,-0.648,-0.91,-1.22,-0.579,0.209,-0.359,-0.539,-0.758,0.104,-0.566,-0.653,-1.28,-1.03,-0.313,-0.534,-0.659,-0.765,-0.306
TGAATGAGGTTATAAGATCAGGGAACGTTGCAAA,1.18,1.31,-0.538,0.8,-0.0754,2.61,1.22,1.75,0.754,1.38,1.08,1.54,0.481,0.281,-0.132,0.601,-0.261,1.25,0.0131,1
CCTCGGAGGACAACAGGAGATCAGAGCTGCCAGA,-0.269,-0.36,-0.193,-0.853,-1.12,-0.626,0.424,-0.794,-0.377,-0.822,-0.232,-0.63,-1.13,-1.73,-0.0101,-0.68,-0.412,-0.621,-0.0651,0.694
CCTGCAAGGTCAATGGTCAGCTAAAGCAGCTCGC,6.55,4.95,0.264,3.63,0.38,5.21,4.22,4.88,1.21,3.68,2.93,2.76,-0.252,-1.15,2.72,3.78,0.469,4.56,0.759,5.01
GCGACTGGGGCAAAGCCGGTTACCATAAGGTTGG,-0.281,-0.532,-0.832,-0.581,-1.01,0.472,0.627,0.491,-0.849,-0.0511,3.46,2.75,-0.287,-1.49,-0.424,-0.547,-0.627,-0.45,-0.427,0.632
CCTTACCGGTCACTGACAGGTTATAGCATTTGGA,1.09,1.89,1.73,1.31,0.619,1.49,0.664,0.675,0.114,0.418,0.892,1.17,0.534,0.217,2.23,1.01,0.467,1.29,1.61,3.06
GCTAGTTGGTCAGTAAAAGGTCACACCCCGGTCG,2.85,4.02,4.42,3.74,0.781,4.19,2.69,4.11,2.14,3.78,0.618,2.91,-0.641,-0.291,3.31,4.6,0.747,5.06,0.952,4.21
GATACAGGGTCAAGGCCAGACTACGCGTATTGAT,6.8,3.95,0.21,3.72,-0.0563,5.69,6.16,5.88,2.85,4.87,2.8,3.83,0.238,0.461,2.54,4.03,0.191,4.98,0.813,4.6
